{
  "source": "PubChem BioAssay (Tox21)",
  "note": "Several values for one entry are separate records, joined by “and”; a condition that tells them apart may be missing. Equal entries are not always repeated. Inconclusive results are not listed. Values without a mark were called inactive. Activity calls are given as the source filed them. Calls follow the shape of the dose curve; as a rule, active = well fitted cell-killing curve with a large enough effect in the repeat runs; inconclusive = weak or mixed curves, or effect the other way; inactive = flat fitted curve, though single readings scatter. % is scaled to controls: 0 for no effect and ±100 for the full control effect; potency is read from the fitted curve at half-maximal effect.",
  "data": [
    {"assay": "Caspase-3/7 induction in HepG2 cells by small molecules, qHTS cell viability counter screen (AID 1346981); also: nearly all actives have a fitted effect of over 30% in size", "conditions": "CellTiter-Fluor fluorescence, 17 h; series mostly up to 92.4 µM; activity change, negative = cytotoxicity: at the top concentration", "description": "U.S. Tox21 Program National Center for Advancing Translational Sciences [NCATS] NIH Chemical Genomics Center [NCGC] U.S. Environmental Protection Agency [EPA] National Institutes of Environmental Health Sciences [NIEHS] National Toxicology Program [NTP] U.S. Food and Drug Administration [FDA] Tox21 Assay Overview: Apoptosis is a process of programmed cell death and plays a central role in the development of multicellular organisms. It is a highly regulated process and induces cell death by activating caspases, which are the members of cysteine aspartic acid-specific protease (caspase) family. Caspases involved in apoptosis are classified by their mechanism of action as initiator caspases (caspase-2, -8, -9 and -10) and executioner caspases (caspase-3, -6, and -7). Inhibition of apoptosis results in number of cancers, autoimmune diseases, inflammatory diseases and viral infection. To identify small molecule compounds that induce apoptosis, a homogeneous, luminescent Caspase-Glo 3/7 assay was used. Wild type HepG2 cells were used to screen Tox21 libraries for identifying caspase-3/7 activity inducers. Also cytotoxicity of the compounds was tested in parallel by measuring the cell viability using CellTiter-Fluor assay system in the same wells.\nTox21 Assay Protocol Summary: HepG2 cells were dispensed at 2,000 per well in 5uL of culture medium into white solid bottom 1536-well plates (Corning Life Sciences, Corning, NY) using a Multidrop Combi (Thermo Scientific, Waltham, MA) dispenser. The assay plates were incubated at 37 C and 5% CO2 for 5hr, and then 23nL of compounds dissolved in DMSO and positive control were transferred using a Pintool station ([…], San Diego, CA). The assay plates were incubated at 37C and 5% CO2 for 17hr. For cytotoxicity read, after 16hr incubation at 37C, 1uL CellTiter-Fluor reagent (Promega Corporation, Madison, WI) was added to each well of the assay plates using Flying Reagent Dispenser (FRD, Aurora Discovery, San Diego, CA). After 1hr incubation at 37C and 5% CO2, the fluorescence signal was quantified using a ViewLux plate reader (PerkinElmer, Shelton, CT).", "values": [
      {"molecule": "CC(C)CCCCCCCOC(=O)c1ccccc1C(=O)OCCCCCCCC(C)C", "activity change, negative = cytotoxicity": "-0.61%"},
      {"molecule": "Nc1ccc2c(c1)Cc1ccccc1-2", "activity change, negative = cytotoxicity": "1.96%"},
      {"molecule": "CC(=O)NNc1ccccc1", "activity change, negative = cytotoxicity": "-4.92%"},
      {"molecule": "O=[N+]([O-])O[C@H]1CO[C@H]2[C@@H]1OC[C@H]2O[N+](=O)[O-]", "activity change, negative = cytotoxicity": "-0.222% [at 42.5 µM]"},
      {"molecule": "CCOP(=O)(SC(C)CC)N1CCSC1=O", "note": "(stereo not given)", "activity change, negative = cytotoxicity": "4.88%"},
      {"molecule": "C[C@H](N)[C@H](O)c1ccc(O)c(O)c1", "activity change, negative = cytotoxicity": "-8.22% [at 42.5 µM]"},
      {"molecule": "CC(C)(C)c1ccc(CCOc2ncnc3ccccc23)cc1", "activity change, negative = cytotoxicity": "0.177%"},
      {"molecule": "Cc1ccccc1", "activity change, negative = cytotoxicity": "0.193%"},
      {"molecule": "Oc1cccc(Cl)c1", "activity change, negative = cytotoxicity": "-1.89%"},
      {"molecule": "O=C=NC1CCCCC1", "activity change, negative = cytotoxicity": "8.09%"},
      {"molecule": "Cc1ccc2c(C)cccc2c1", "activity change, negative = cytotoxicity": "1.54%"},
      {"molecule": "C=CCc1ccccc1O", "activity change, negative = cytotoxicity": "0.391%"},
      {"molecule": "CCCCCCCCP(=O)(O)O", "activity change, negative = cytotoxicity": "8.92%"},
      {"molecule": "O=C(O)COc1cc(Cl)c(Cl)cc1Cl", "activity change, negative = cytotoxicity": "3.29%"},
      {"molecule": "CC(Cl)C(=O)O", "note": "(stereo not given)", "activity change, negative = cytotoxicity": "-2.53%"},
      {"molecule": "CCC(C)Cl", "note": "(stereo not given)", "activity change, negative = cytotoxicity": "2.17%"},
      {"molecule": "O=C(O)C(F)(F)C(F)(F)C(F)(F)C(F)(F)C(F)(F)F", "activity change, negative = cytotoxicity": "12.4%"},
      {"molecule": "COc1cc(CC#N)cc(OC)c1OC", "activity change, negative = cytotoxicity": "6.75% [at 42.5 µM]"},
      {"molecule": "CCOP(=O)(O)C(N)=O", "activity change, negative = cytotoxicity": "1.71%"},
      {"molecule": "C[N+]1(CCC(C(N)=O)(c2ccccc2)c2ccccc2)CCCCC1", "activity change, negative = cytotoxicity": "0.228% [at 42.5 µM]"},
      {"molecule": "C[CH2][Hg][S]c1ccccc1C(=O)O", "Potency": "12.2 µM (active) and 13.3 µM (active)"},
      {"molecule": "O=C(O)c1cc(Cl)ccc1Cl", "activity change, negative = cytotoxicity": "-0.357%"},
      {"molecule": "Clc1ccccc1", "Potency": "26.9 µM (active)"},
      {"molecule": "ClCc1ccccc1Cl", "activity change, negative = cytotoxicity": "8.69%"},
      {"molecule": "Cc1cnc(C2=NC(C)(C(C)C)C(=O)N2)c(C(=O)O)c1", "note": "(stereo not given)", "activity change, negative = cytotoxicity": "2.6%"},
      {"molecule": "COc1ccc2c(c1OC)C(=O)O[C@H]2[C@@H]1c2cc3c(cc2CCN1C)OCO3", "Potency": "11.9 µM (active)"},
      {"molecule": "C=C(C)C(=O)OCCCCOC(=O)C(=C)C", "activity change, negative = cytotoxicity": "-0.491%"},
      {"molecule": "C=CC(=O)OCC", "activity change, negative = cytotoxicity": "5.08%"},
      {"molecule": "N#CC1(N=NC2(C#N)CCCCC2)CCCCC1", "activity change, negative = cytotoxicity": "-1.03%"},
      {"molecule": "CCCCCCCCCCCCN(C)C", "activity change, negative = cytotoxicity": "-0.214%"},
      {"molecule": "COC1=CC(=O)O[C@@H](/C=C/c2ccc3c(c2)OCO3)C1", "activity change, negative = cytotoxicity": "-1.35%"},
      {"molecule": "CCCBr", "activity change, negative = cytotoxicity": "8.21%"},
      {"molecule": "CC(Oc1cc(Cl)c(Cl)cc1Cl)C(=O)O", "note": "(stereo not given)", "activity change, negative = cytotoxicity": "12.3%"},
      {"molecule": "O=C1CC[C@@]2(O)[C@H]3Cc4ccc(O)c5c4[C@@]2(CCN3CC2CC2)[C@H]1O5", "activity change, negative = cytotoxicity": "0.0147% [at 42.5 µM]"},
      {"molecule": "CCOP(=S)(S)OCC", "activity change, negative = cytotoxicity": "-0.919%"},
      {"molecule": "CCOC(=O)c1cncn1C(C)c1ccccc1", "note": "(stereo not given)", "activity change, negative = cytotoxicity": "0.727% [at 42.5 µM]"},
      {"molecule": "CCCCC1C(=O)NC(=O)N(C2CCCCC2)C1=O", "note": "(stereo not given)", "activity change, negative = cytotoxicity": "10% [at 42.5 µM]"},
      {"molecule": "COc1cc(C[C@@H](C)N)c(OC)cc1Br", "activity change, negative = cytotoxicity": "-9.88%"},
      {"molecule": "CCOC(C(=O)OCCN(C)C)(c1ccccc1)c1ccccc1", "activity change, negative = cytotoxicity": "-1.84% [at 42.5 µM]"},
      {"molecule": "C=CCOC(=O)C(C)(C)OC(=O)c1cc(-n2c(=O)cc(C(F)(F)F)n(C)c2=O)ccc1Cl", "activity change, negative = cytotoxicity": "-4.69%"}
    ]}
  ]
}
